# CHT PAM = CHT positive allosteric modulators, primary screen, cell-based, membrane potential dye, choline EC20 | High affinity choline transporter 1 (Homo sapiens), Q9GZV3 | CHT-expressing cells; active compounds read high; LV-AA mutant CHT in HEK293 cells | B-score at 10 µM | hit rate 0.49% among 310,000 | AID 488977, 2010;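 active = initial fluorescence not abnormally high and integrated response B-score, plate-corrected, over 3 SD above library mean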
# TMEM16A act = TMEM16A chloride channel activators or potentiators, primary screen, cell-based, HTS; hit rate 0.3% among 340,000; HEK293 TMEM16A/YFP-H148Q/I152L, iodide quench fluorescence; active compounds read low; Anoctamin-1 (Mus musculus), Q8BHY3; B-score at 10 µM;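 active = fluorescence-ratio B-score plate-corrected deviation score at least 3 library SD below zero, with starting fluorescence score within 5 deviations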;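 also: channel opened by trigger with iodide after compound preincubation; score built on the fluorescence ratio of max minus min over baseline; more negative score means more quench and so TMEM16A activation or potentiation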
# TMEM16A inh = TMEM16A chloride channel inhibitors, primary screen, cell-based, HTS | HEK293 TMEM16A/YFP iodide influx fluorescence, ionomycin | Anoctamin-1 (Mus musculus), Q8BHY3 | AID 588511, 2011 | normalized B-score (activity score, 25-100; higher = stronger inhibition) at 10 µM | hit rate 1.2% among 310,000;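 active = ratio plate-corrected score three or more library SD toward inhibition, starting fluorescence score within five deviations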;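 also: score derived from kinetic fluorescence span divided by baseline fluorescence per well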
# Rce1 inh = yeast Rce1p protease inhibitors, primary screen, biochemical, fluorescence, cell-free homogeneous; hit rate 0.27% among 290,000; CAAX prenyl protease 2 (Saccharomyces cerevisiae (strain ATCC 204508 / S288c)), Q03530; calls only; AID 2563, 2010; yeast membranes, quenched prenylated peptide cleavage fluorescence;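 active = fall in fluorescence gain of 50% or more versus controls, with final raw signal at or below 3038400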;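 also: plate controls were neutral control wells for no effect and wells lacking membranes for full effect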
# CHT inh = inhibitors of human choline transporter CHT; High affinity choline transporter 1 (Homo sapiens), Q9GZV3; CHT-expressing cells, membrane potential dye, choline response; active compounds read low; B-score at 10 µM; hit rate 0.86% among 310,000;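 active = B-score over 3 SD under the library average, and starting fluorescence ratio not unusually high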;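 also: choline stimulus applied at its EC90 after an EC20 pre-addition; B-score computed on integrated fluorescence ratio after choline addition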
# Kir21 inh = inhibitors of mouse Kir2.1 inward-rectifier potassium channel; Inward rectifier potassium channel 2 (Mus musculus), P35561; HEK293-Kir2.1, FluxOR thallium flux fluorescence; active compounds read low; B-score at 10 µM; hit rate 0.85% among 310,000;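 active = fluorescence ratio B-score at or below minus 3 SD of library scores, with starting-brightness B-score within 2 SD, cut at about -4.2 in these data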;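 also: channel flux triggered by added potassium and thallium sulfate stimulus; B-score of peak minus minimum fluorescence over baseline after thallium stimulus; more negative B-score means stronger Kir2.1 block with less thallium influx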
# Target sequence (P35561 whole entry, looked up): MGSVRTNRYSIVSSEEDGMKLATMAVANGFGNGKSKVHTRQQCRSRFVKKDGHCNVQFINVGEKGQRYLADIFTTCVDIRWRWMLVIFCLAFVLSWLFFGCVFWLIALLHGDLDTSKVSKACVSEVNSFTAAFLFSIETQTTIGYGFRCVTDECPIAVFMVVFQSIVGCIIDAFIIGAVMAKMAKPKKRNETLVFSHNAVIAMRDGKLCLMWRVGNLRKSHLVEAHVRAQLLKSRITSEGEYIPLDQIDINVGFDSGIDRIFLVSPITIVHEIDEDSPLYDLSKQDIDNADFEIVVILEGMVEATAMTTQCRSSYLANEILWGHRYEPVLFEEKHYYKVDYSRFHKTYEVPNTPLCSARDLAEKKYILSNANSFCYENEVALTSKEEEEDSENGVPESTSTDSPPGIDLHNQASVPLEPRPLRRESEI
# CHT act confirm = CHT activators, confirmation, cell-based, membrane potential dye, duplicate | shares compounds with CHT PAM | hit rate 91% among 2,500 | AID 504833, 2011 | CHT-expressing cells, membrane potential dye fluorescence (FDSS); % of choline EC20–EC90 response window; HEK293 expressing CHT LV-AA mutant; choline added at its EC20 | activation, % at 10 µM;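 active = primary screen active, with duplicate mean activation above negative control mean plus 3 SD, cut at about 11% in these data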
# HEK293 MP dye = membrane potential response in parental HEK293 cells, counter-screen for CHT activator project, cell-based, membrane potential dye | shares compounds with CHT PAM | membrane potential dye fluorescence (FDSS); measured after EC20 choline addition | ratio readout change at 10 µM, hits read low | hit rate 62% among 2,500 | AID 623908, 2012;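 active = duplicate-averaged ratio beyond 3 SD from buffer wells, up or down, though filed actives are nearly all decreases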
# * marks the source's active call; other numbers are inactive results; i = inactive; · = no result shown; + = active, no number. This is a sample that favours compounds with a hit; in the whole collection about 3.2% have one here.
SMILES,CHT PAM,TMEM16A act,TMEM16A inh,Rce1 inh,CHT inh,Kir21 inh,CHT act confirm,HEK293 MP dye
NC(=O)[C@@H]1CC2(CC(c3cccc(NC(=O)COc4ccc(Cl)cc4)c3)=NO2)CN1C(=O)COc1ccc(Cl)cc1 (some centres not stated),i,i,i,i,i,-0.53,·,·
Cc1cc(N2CCOCC2)nc(N2CCOCC2)n1,i,i,i,i,i,0.04,76*,-40*
O=C(CSc1nnc(-c2ccncc2)n1-c1ccccc1)NC1CC1,i,i,i,i,i,0.11,·,·
COc1ccc(N2CCN(c3cc(C)nc4ccc(OC)cc34)CC2)cc1,i,i,i,i,i,-0.12,·,·
COc1ccc(OC)c(Nc2nc(NCCO)c3ccccc3n2)c1,i,i,i,i,i,-1.2,·,·
COc1ccc(-c2nc(CN3CCC(C(=O)NC4CCN(Cc5ccccc5)CC4)CC3)c(C)o2)cc1OC,7.6*,i,i,i,i,0.98,60*,-51*
O=[N+]([O-])c1ccc(C2=CSC3=NCCN23)cc1,7.4*,i,i,i,i,-0.59,43*,-61*
N#Cc1cc(Sc2ccccn2)c([N+](=O)[O-])cc1C#N,i,i,i,i,i,-1.6,46*,-41*
COc1cc2c(cc1OC)C(C)=NC1(CCCCC1)C2,9.8*,i,i,+,i,0.89,30*,-44*
Cc1ccc(Cl)cc1N1CCN(C(=O)C(C)n2ncn3cccc3c2=O)CC1 (configuration not stated),i,i,i,i,i,-0.59,·,·
CC(CC(F)(F)F)N1CCC(n2nccc2NC(=O)CCCc2ccccc2)CC1 (configuration not stated),i,i,i,i,i,-1.7,-3,i
CN(C)CCn1c(=O)n(Cc2ccccc2)c(=O)c2c3c(sc21)CCCCC3,i,i,i,i,i,2.2,·,·
COc1ccc(Cl)cc1C(=O)NCc1cnn(C)c1C,i,i,i,i,i,0.35,·,·
CC(OC(=O)Cc1c[nH]c2ccccc12)C(=O)NC1CCCCC1C (configuration not stated),·,i,·,·,·,·,·,·
COC(=O)C1=C(C)N(C)C(=O)NC1c1ccccc1 (configuration not stated),i,i,i,i,i,-0.54,·,·
CCC(=O)N/C(=N/c1nc(C)cc(C)n1)Nc1ccccc1,i,i,i,i,i,-1.1,·,·
Cc1ccnc(SCc2cn3c(C)cccc3n2)n1,7*,i,i,i,i,-1.3,27*,-46*
COc1cccc(C(c2nnnn2Cc2ccco2)N2CCN(c3cccc(C)c3C)CC2)c1OC (configuration not stated),7.1*,i,i,i,i,0.14,20*,i
COc1cccc(N2CCN(C(=O)c3ccc(CS(=O)c4ccc(C)cc4)o3)CC2)c1 (configuration not stated),8.1*,i,i,i,i,-0.03,21*,i

# Assay outcomes as filed in PubChem.
